This is a sample that favours compounds with a hit; in the whole collection about 15% have one here.
VP16 counter – Gal4-VP16 reporter inhibition counter-screen; Drosophila S2 Gal4-VP16 UAS-luciferase, luminescence, 20 h; Potency, µM (doses to about 53.6 µM), for inactives: at the top dose activity, negative = inhibition, hits mostly inhibitors; 310,000 compounds, 3.5% hits; AID 2546;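 note: Gal4-VP16 expression switched on by copper sulfate through the metallothionein promoter; nearly all actives have a fitted effect of over 50% in size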
12-LOX inh – inhibitors of human 12S-lipoxygenase ALOX12; AID 1671190; P18054; Potency, µM (titrated, usually from 108 µM), without a hit: at the highest dose activity change, negative = inhibition, hits mostly inhibitors; 580,000 compounds, 1.1% hits; purified 12hLO, xylenol orange hydroperoxide absorbance
Target sequence (P18054 whole entry, looked up): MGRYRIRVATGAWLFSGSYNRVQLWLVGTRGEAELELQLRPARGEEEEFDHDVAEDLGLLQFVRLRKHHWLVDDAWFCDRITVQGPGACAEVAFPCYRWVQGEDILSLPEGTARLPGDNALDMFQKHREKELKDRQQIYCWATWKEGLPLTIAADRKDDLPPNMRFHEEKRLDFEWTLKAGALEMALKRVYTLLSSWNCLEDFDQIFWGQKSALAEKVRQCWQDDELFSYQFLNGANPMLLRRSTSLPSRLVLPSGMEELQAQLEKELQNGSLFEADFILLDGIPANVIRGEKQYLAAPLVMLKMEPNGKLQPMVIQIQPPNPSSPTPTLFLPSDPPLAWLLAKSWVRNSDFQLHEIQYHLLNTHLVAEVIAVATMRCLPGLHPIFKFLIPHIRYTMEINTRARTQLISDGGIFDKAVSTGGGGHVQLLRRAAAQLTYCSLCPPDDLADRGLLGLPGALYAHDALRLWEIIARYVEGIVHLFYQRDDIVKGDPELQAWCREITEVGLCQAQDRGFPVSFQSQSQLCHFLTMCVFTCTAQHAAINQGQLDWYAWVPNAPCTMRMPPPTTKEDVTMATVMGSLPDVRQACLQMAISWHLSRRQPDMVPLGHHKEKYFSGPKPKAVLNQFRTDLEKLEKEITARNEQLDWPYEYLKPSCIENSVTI
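Purified human 12hLO at 150 nM in 25 mM Hepes, 0.01% Triton X-100, pH 7.0, preincubated 15 min at room temperature with compound. Reaction started with 40 uM arachidonic acid, 30 min at room temperature. Hydroperoxide measured by Fe-xylenol orange, 573/405 nm absorbance ratio.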
TDP1 cell noCPT – qHTS for Inhibitors of human tyrosyl-DNA phosphodiesterase 1 (TDP1): qHTS in cells in absence of CPT. 420,000 compounds, 15% hits. Potency, µM (highest dose often 46.2 µM), without a hit: at the top dose activity change, negative = growth inhibition, actives largely listed as inhibitors. AID 686978, 2013. DT40 Tdp1-/- hTDP1 cells, no CPT, ATP luminescence, 48 h; note: nearly all actives have a fitted effect of over 55% in size
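A cellular qHTS used chicken DT40 cells lacking endogenous Tdp1 but carrying stably transfected human TDP1. Compounds were applied without camptothecin, and cell growth kinetics were judged by ATP-dependent luminescence after ≥48 hr.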
ELG1 DNA repair – ELG1-dependent DNA repair inhibition. HEK293T ELG1-luciferase reporter, luminescence, 16 h; DNA damage induced by 5-fluorouridine. 330,000 compounds, 2.3% hits. Potency, µM (titrated, usually from 46.1 µM), for the others: at the top dose activity change, negative = inhibition, most hits filed as inhibitors; note: nearly all actives have a fitted effect of over 55% in size
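Reporter activity after DNA damage by 5-fluorouridine is monitored. Compound-treated cells incubate 16 hr at 37 °C, then ONE-Glo is added for 30 min before luminescence reading.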
RORgamma inh – ROR gamma (mouse) transcription inhibition; 310,000 compounds, 5.4% hits; P51450; Potency, µM (doses to about 53.6 µM), inactives show top-dose activity change, negative = inhibition, actives largely listed as inhibitors; Drosophila S2 Gal4-RORgamma UAS-luciferase reporter, 20 h; note: nearly all actives have a fitted effect of over 60% in size
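A Gal4/UAS one-hybrid system in insect cells: metallothionein-promoter Gal4–ROR gamma fusion plus Photinus luciferase reporter. Copper sulfate 700 uM final, 20 hr ambient incubation, luminescent detection after 10 min with reagent.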
TDP1 cell CPT – growth inhibition of DT40 Tdp1-/-;hTDP1 cells with camptothecin (screen for TDP1 inhibitors) | chicken DT40 Tdp1-/-;hTDP1 cells + 20 nM CPT, ATP luminescence, 48 h | 420,000 compounds, 12% hits | Potency, µM (highest dose often 46.2 µM), inactives show top-dose activity change, negative = growth inhibition, most hits filed as inhibitors | AID 686979; note: nearly all actives have a fitted effect of over 55% in size
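Chicken DT40 Tdp1-/- cells complemented with human TDP1, 400 cells/well, exposed to compounds plus 20 nM camptothecin for at least 48 h at 37 C; viability read as ATP content by CellTiter-Glo luminescence.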
An asterisk follows results filed as active; u = inconclusive; x = not tested or not shown; [ ] = remark or other dose. Calls come from the whole dose curve; as a rule, active = well fitted curve in the direction sought with a large enough effect; inconclusive = small, poorly fitted or top-dose-only effect, or another doubt; inactive = no such curve, though single readings can be large; an effect the other way counts as inactive or inconclusive. % is set by controls: 0 for no effect and ±100 for the full control effect; potency is the fitted concentration of half-maximal effect.

SMILES	VP16 counter	12-LOX inh	TDP1 cell noCPT	ELG1 DNA repair	RORgamma inh	TDP1 cell CPT
CCN1CCCC1CN(Cc1cc2cc(C)ccc2[nH]c1=O)C(=O)Nc1ccccc1OC (stereo not drawn)	-16%	17%	21µM*	u	u	u
O=C(NCCc1ccc(F)cc1)Nc1ccc2c(c1)OCO2	-4%	-5%	u	u	10%	18µM*
CC(OC(=O)CCCc1nc2ccccc2s1)C(=O)NC(N)=O (stereo not drawn)	u	1%	-1%	5%	-34%	10%
CC(=O)NC1=NN(C(C)=O)C(c2ccc(F)cc2)S1 (stereo not drawn)	27%	-9%	-33%	u	13%	2.6µM*
COC(=O)N1CCn2cc(C(=O)NCc3ccc(Cl)nc3)nc2C1	x	8%[6.33 µM]	x	x	x	x
CCOc1ccc(S(=O)(=O)N(C)c2ccc(OCC(=O)NCC3CCCCC3)cc2)cc1	x	0%	21µM*	26µM*	x	16µM*
Cc1noc(-c2cn(C3CCN(C(=O)c4ccc(F)cc4)CC3)nn2)n1	x	13%	x	x	x	x
O=C1CC(c2ccco2)CC(O)=C1C=Nc1cc(Cl)ccc1O (stereo not drawn)	u	6%	18µM*	-16%	-1%[10 µM]	15µM*
C#CCOCCOCCOCCNc1nc(N2CCN(C(=O)CCCCCCCCCCNC(=O)Cn3cc(C[C@@H](C)O)nn3)CC2)nc(N2CCN(C(=O)CCCCCCCCCCNC(=O)[C@H](CCCN=C(N)N)n3cc(C[C@@H](C)CC)nn3)CC2)n1	x	x	16µM*	-28%	x	u
COc1ccc(CN2CCOCC2)cc1OC	-5%	-21%	u	12%	27%	16%
O=C(COc1nsnc1N1CCOCC1)Nc1ccc([N+](=O)[O-])cc1	4%	-3%	23µM*	-23%	1%	29µM*
CCOP(=O)(OCC)c1nc(-c2cccc([N+](=O)[O-])c2)oc1N1CCCCC1	8%	0%	21µM*	-5%	14%	u
O=C(CN1CCN(c2ncccc2C(F)(F)F)CC1)NC1CC1	x	6%	x	x	x	x
COc1ccc2c(c1)OCC(C(=O)NCCNc1cc(C)ccn1)C2 (stereo not drawn)	x	-13%	x	x	x	x
COc1ccccc1CNC(=O)CN1C(=O)CSc2ccc(S(=O)(=O)N3CCCCC3)cc21	x	-10%	21µM*	x	x	u
Cc1ccc(S(=O)(=O)N2CCN(C3CCN(Cc4ccccn4)C3=O)CC2)cc1 (stereo not drawn)	x	67%	x	x	x	x
O=C(/C=C/c1cccs1)c1ccc(N2CCOCC2)cc1	14µM*	-11%	u	u	7.9µM*	u
Cc1cccn2c(=O)c(/C=C(\C#N)c3nc4ccccc4[nH]3)c(Oc3ccc(C(C)(C)C)cc3)nc12	x	-5%	-14%	x	x	5%
COc1cc(NC(=S)N(C)C)c(OC)cc1Cl	-6%	-76%	-4%	-21%	-5%	-14%
C=CCOc1ccc(/C=C(\C(=O)c2ccc(OCC)cc2)c2nc3ccccc3s2)cc1	x	-14%	x	x	x	x
COc1ccc(-c2cnc3c(NC(C)=O)cc(-c4cccc(C(=O)NCCO)c4)cn23)cc1OC	x	10%	21µM*	x	x	21µM*
COc1ccc2nc(Nc3nc(CSc4nnc(C)s4)cc(=O)[nH]3)nc(C)c2c1	-3%	x	x	8%	-7%	x
COCc1nc2ccccc2n1Cc1ccccc1C	9%	8%	u	-9%	u	u
CCN(CC)CCCNc1ccc(-c2nnc(-c3ccc(OCC(C)C)cc3)o2)cn1	-6%	u	2.9µM*	12%	1%	2.9µM*
Cc1ccc(-c2nnc(NC(=O)CCS(=O)(=O)c3ccc(F)cc3)o2)c(C)c1	x	9%	-6%	3%	x	-6%
CCN(CC(=O)Nc1cc(S(=O)(=O)N2CCOCC2)ccc1C)Cc1ccccc1	x	-7%	13µM*	-9%	x	16µM*
CCn1ncc(CN2C[C@@H](CO)[C@H](NC(=O)c3ccccc3)C2)c1C	x	35%	x	x	x	x

Screening results as filed in PubChem.
